In PubChem BioAssay (NCATS):
Several values for one entry are separate records, joined by “and”; a condition that tells them apart may be missing. Equal values may be shown once. Records with an inconclusive call do not appear. Unmarked numbers belong to inactive results. Activity calls are given as the source filed them. Calls come from the whole dose curve; as a rule, active = well fitted curve in the direction sought with a large enough effect; inconclusive = small, poorly fitted or top-dose-only effect, or another doubt; inactive = no such curve, though single readings can be large; an effect the other way counts as inactive or inconclusive.

Tests used:
[1] = Viability qHTS for spleen associated tyrosine kinase inhibitor (SYKi) naive MV4-11 cells (AID 1963823); conditions: MV4-11 AML viability, CellTiter-Glo luminescence, 72 h; series mostly up to 45 µM; note: nearly all actives have a fitted effect of over 40% in size
Method in brief: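 Read-out: CellTiter-Glo luminescence. Exposure: 72 hr, 37 C, 5% CO2, 95% humidity. Cells: MV4-11 without SYK inhibitor history, 500/well, qHTS format.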

[2] = Viability qHTS for spleen associated tyrosine kinase inhibitor (SYKi) drug resistant MV4-11 cells (AID 1963824); conditions: SYKi-resistant MV4-11 viability, CellTiter-Glo, 72 h; series mostly up to 45 µM; note: nearly all actives have a fitted effect of over 35% in size
Method in brief: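 SYK-inhibitor-resistant MV4-11 AML cells were seeded at 500 per well onto compound and cultured 72 hours (37 °C, 5% CO2). CellTiter-Glo was then added, and after 10 min at room temperature, luminescence gave viability.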

[3] = Quantitative highthroughput screen to assess conditional lethalithy of P12 Ichikawa cells grown in Human Plasma-Like Medium with dialyzed fetal bovine serum (HPLM+ds) (AID 1963879); conditions: ATP luminescence, 48 h; Potency: viability; series mostly up to 45.8 µM; note: nearly all actives have a fitted effect of over 35% in size
Method in brief: (§1)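 Each medium arm—HPLM with 10% dialyzed FBS, or RPMI1640 with 5 mM glucose and 10% untreated or dialyzed FBS—was screened against an 11-point, 3-fold compound titration for 48 h at 37 °C, with CellTiter-Glo luminescence as endpoint.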

[4] = Quantitative highthroughput screen to assess conditional lethalithy of SEM cells grown in Human Plasma-Like Medium with dialyzed fetal bovine serum (HPLM+ds) (AID 1963882); conditions: SEM B-ALL cells in HPLM+ds, CellTiter-Glo viability, 48 h; series mostly up to 45.8 µM; note: nearly all actives have a fitted effect of over 35% in size
Method in brief: as §1

[5] = Quantitative highthroughput screen to assess conditional lethalithy of SEM cells grown in RPMI1640 with unreated serum (RPMI+s) (AID 1963883); conditions: SEM B-ALL cells, CellTiter-Glo viability, 48 h; series mostly up to 45.8 µM; note: nearly all actives have a fitted effect of over 35% in size
Method in brief: as §1

[6] = Cellular viability qHTS for adrenocortical cancer (ACC) cell line SW-13 (AID 1963989); conditions: SW-13 ACC cells viability, CellTiter-Glo, 48 h; activity (max response): active compounds read low; note: nearly all actives have a fitted effect of over 65% in size;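 for activity (max response): cells grown in serum-free medium with ITS supplement; % is set by controls: 0 for no effect and ±100 for the full control effect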
Method in brief: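 Here, serum-free SW-13 cultures were dosed up to 46 uM. Following 48 h, ATP-dependent luminescence (CellTiter-Glo) reported viable cells, and logistic modeling produced IC50 values.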

[7] = Cellular viability qHTS for adrenocortical cancer (ACC) cell line NCI-H295R (AID 1963990); conditions: CellTiter-Glo ATP luminescence, 48 h; series mostly up to 46.1 µM; note: nearly all actives have a fitted effect of over 60% in size
Method in brief: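 Viability of NCI-H295R after 48 h of treatment (final up to 46 uM) measured through cellular ATP luminescence.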

[8] = Quantitative highthroughput screen to assess conditional lethalithy of P12 Ichikawa cells grown in RPMI1640 with dialyzed fetal bovine serum (RPMI+ds) (AID 1963880); conditions: ATP luminescence, 48 h; Potency: P12-Ichikawa viability; series mostly up to 45.8 µM; note: nearly all actives have a fitted effect of over 35% in size
Method in brief: as §1

[9] = Quantitative highthroughput screen to assess conditional lethalithy of P12 Ichikawa cells grown in RPMI1640 with untreated serum (RPMI+s) (AID 1963881); conditions: ATP luminescence, 48 h; Potency: viability; series mostly up to 45.8 µM; note: nearly all actives have a fitted effect of over 35% in size
Method in brief: as §1

[10] = Quantitative highthroughput screen to assess conditional lethalithy of SEM cells grown in RPMI1640 with dialyzed fetal bovine serum (RPMI+ds) (AID 1963884); conditions: SEM B-ALL cells, RPMI+dialyzed FBS, CellTiter-Glo viability, 48 h; series mostly up to 45.8 µM; note: nearly all actives have a fitted effect of over 35% in size
Method in brief: as §1
Potency is the fitted concentration of half-maximal effect.

| SMILES | Potency [1] | Potency [2] | Potency [3] | Potency [4] | Potency [5] | Potency [6] | Potency [7] | activity (max response) [6] [%] | Potency [8] | Potency [9] | Potency [10] |
| --- | --- | --- | --- | --- | --- | --- | --- | --- | --- | --- | --- |
| CNC(=O)c1ccccc1Nc1nc(Nc2ccc(N3CCOCC3)cc2OC)ncc1Cl | 184 nM (active) and 132 nM (active) | 326 nM (active) and 296 nM (active) | 8.33 µM (active) | 2.09 µM (active) | 1.87 µM (active) | 5.62 µM (active) | 0.631 µM (active) |  |  |  |  |
| COc1ccccc1N1CCN(CC(O)COc2cccc3ccccc23)CC1 (configuration not stated) | inactive | inactive | inactive |  |  |  | inactive | -10.8 |  |  |  |
| Oc1ccc(C2CCN(c3ccnc4ccccc34)CC2)cc1O | 2.09 µM (active) | 1.86 µM (active) |  |  | 11.8 µM (active) |  |  |  |  |  |  |
| CN(C)CCCN=c1c2ccccc2n(C)c2[nH]c(=O)n(C)c(=O)c12 | 5.9 µM (active) | 8.33 µM (active) |  | 11.8 µM (active) | 10.5 µM (active) | 25.1 µM (active) | 28.2 µM (active) |  | 18.7 µM (active) | 18.7 µM (active) | 9.35 µM (active) |
| Nc1cccc(-c2cc3c(Oc4cccc(O)c4)ncnc3[nH]2)c1 | 1.66 µM (active) | 2.91 µM (active) and 3.32 µM (active) | 16.6 µM (active) | 16.6 µM (active) |  | 3.16 µM (active) | 8.91 µM (active) |  |  |  |  |
| CCCC1OC2C[C@@H]3[C@H]4CCC5=CC(=O)C=C[C@]5(C)[C@H]4C(O)C[C@]3(C)[C@]2(C(=O)CO)O1 (some centres not stated) | 16.6 µM (active) | 7.42 µM (active) |  |  | 0.187 µM (active) |  | inactive | -12.3 | 0.0132 µM (active) |  | 0.132 µM (active) |
